Screening data from PubChem BioAssay.
Sampled rows, rich in hits. Any-hit rate of the full collection: about 5.7%.
D3 ag: D3 dopamine receptor (human) agonism; AID 652048; P35462; hit rate 0.58% among 410,000; max activation, %; D3R DiscoveRx beta-arrestin cells, luminescence, 90 min; in the data active means max activation above about 30%; further: 0% is about no effect
Target sequence (P35462 whole entry, looked up): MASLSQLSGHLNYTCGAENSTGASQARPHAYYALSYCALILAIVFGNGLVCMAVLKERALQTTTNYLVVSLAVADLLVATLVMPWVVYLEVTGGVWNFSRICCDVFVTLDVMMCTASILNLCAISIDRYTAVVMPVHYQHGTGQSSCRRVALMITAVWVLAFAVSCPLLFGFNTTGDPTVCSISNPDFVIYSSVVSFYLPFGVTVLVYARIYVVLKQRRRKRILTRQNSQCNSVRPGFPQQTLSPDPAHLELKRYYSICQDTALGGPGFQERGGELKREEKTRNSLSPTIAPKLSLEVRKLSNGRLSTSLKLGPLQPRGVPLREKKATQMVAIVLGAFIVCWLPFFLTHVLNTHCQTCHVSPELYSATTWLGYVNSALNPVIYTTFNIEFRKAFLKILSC
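Agonist mode: compounds and dopamine controls were applied to plated cells for 90 min at 37 degrees C after an overnight attachment at 1500 cells/well. Luminescent read-out followed 30 - 60 minutes at room temperature with DiscoveRx detection reagent.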
D3 antag: blocks the human D3 dopamine receptor; P35462; D3R cells, DiscoveRx beta-arrestin luminescence, antagonist mode; active compounds read low; max response, negative = inhibition, %; hit rate 2.5% among 360,000; in the data active means max response below about -50%; inconclusive means no clear call, values can overlap the other calls; further: on the % scale 0 is the no-effect control and ±100 the full control effect
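Cells plated overnight at 1500 cells/well, then exposed to library compounds with dopamine controls for 90 minutes at 37 degrees C. DiscoveRx reagent added for 30–60 minutes at room temperature; luminescence read, quantitative HTS format.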
ClpP mod: qHTS Assay for Activators of ClpP; ATP-dependent Clp protease proteolytic subunit (Bacillus subtilis (strain 168)), P80244; purified B. subtilis ClpP, FRET peptide cleavage, 20 min; Potency, µM (top dose mostly 57.5 µM), for the others: top-dose activity change, negative = active; hit rate 1.9% among 340,000; AID 651965, 2013; active means well fitted falling curve with a large enough effect; inconclusive means small, poorly fitted or top-dose-only effect; inactive means no such curve, though single readings can be large or run the other way; further: potency means the concentration at half of the fitted maximal effect; the source files actives as falling curves though it sought activators and does not explain the sign; nearly all actives have a fitted effect of over 65% in size
Target sequence (P80244 whole entry, looked up): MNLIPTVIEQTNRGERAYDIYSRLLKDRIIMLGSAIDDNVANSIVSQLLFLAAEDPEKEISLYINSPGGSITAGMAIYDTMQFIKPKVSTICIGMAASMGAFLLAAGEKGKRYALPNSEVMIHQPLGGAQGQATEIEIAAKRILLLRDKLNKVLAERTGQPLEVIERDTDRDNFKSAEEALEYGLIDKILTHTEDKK
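FRET quenching reversal measured ClpP activation: 10 microg/mL B. subtilis ClpP at pH 8 with the FRET-FV decapeptide, read at 430 nm after 320 nm excitation. The 20-min minus 0-min signal was scaled between DMSO/no-enzyme wells and ADEP (5.8 microM final).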
GLP-1R inv ag: GLP-1 receptor (human) inverse agonism | P43220 | HEK293 GLP-1R CRE-luciferase, luminescence, 24 h; GLP-1R form is constitutively active | Potency, µM (highest dose often 38.3 µM), inactives show at the highest dose activity change, negative = inhibition, hits mostly inhibitors | hit rate 1.6% among 410,000; further: potency means the concentration at half of the fitted maximal effect; on the % scale 0 is the no-effect control and ±100 the full control effect; nearly all actives have a fitted effect of over 55% in size
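Luminescence readout: a drop in cAMP-driven luciferase signal flags inverse agonism at a constitutively active GLP-1R stably expressed in HEK293. Compound exposure lasted 24 hr at 37 deg C, 5% CO2.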
GLP1R ag: agonists of human GLP-1 receptor. Potency, µM (top dose mostly 45.6 µM), for the others: at the highest dose activation, hits mostly activators. AID 624172. hit rate 0.007% among 380,000. HEK293 GLP-1R CRE-luciferase, luminescence, 4-6 h; cells express a hypersensitive GLP-1R form; further: potency means the concentration at half of the fitted maximal effect; % of control where 0% means no effect
HEK293 tox: cytotoxic in the GLP-1 receptor inverse agonist counter-screen; HEK293 cAMP-luciferase reporter cells, luminescence, 24 h; AID 624418; hit rate 0.13% among 410,000; Potency, µM (series often up to 38.3 µM), without a hit: at the top dose activity change, negative = inhibition, actives largely listed as inhibitors;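 further: loss of luciferase light is scored as toxicity; potency means the concentration at half of the fitted maximal effect; on the % scale 0 is the no-effect control and ±100 the full control effect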
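Luminescence readout: signal drop marks cytotoxicity. Plated cells grew 12 h at 37 °C, 5% CO2, received 23 nL compound for 24 h, then got luciferase reagent, read after 12 min at RT.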
Numbers without * were called inactive; ? = inconclusive; nt = no result given; [ ] = dose if it differs, or a comment. Unless noted, the call rests on the fitted dose curve; in most records, active means well fitted curve in the direction sought with a large enough effect; inconclusive means small, poorly fitted or top-dose-only effect, or another doubt; inactive means no such curve, though single readings can be large; an effect the other way counts as inactive or inconclusive.

SMILES	D3 ag	D3 antag	ClpP mod	GLP-1R inv ag	GLP1R ag	HEK293 tox
COc1cccc(/C=C/C(=O)OCC(=O)Nc2ccc(Cl)c(S(=O)(=O)N(C)C)c2)c1	3	7	nt	?	-1%	-5%
COC(=O)c1ccccc1NC(=O)COC(=O)c1ccccc1N=Nc1ccc(N(C)C)cc1	-5	0	-9%	2%	1%	5%
O=C(C1CC(=O)N(c2ccc(F)c(Cl)c2)C1)N1CCOCC1 (configuration not stated)	2	0	-1%	16%	-6%	4%
CC(C)Oc1cc(F)ccc1-c1cc(C(=O)NC2CCCCC2)[nH]n1	-15	?	-1%	?	15%	-6%
CCc1ccc(NC(=O)CSC2=Nc3ccccc3C3=NC(CC(=O)NCc4ccccc4)C(=O)N23)cc1 (configuration not stated)	-10	nt	-2%	0%	nt	2%
CCCCC[C@H](O)/C=C/[C@H]1CCC(=O)[C@@H]1CCCCCCC(=O)N1CCCCC1CO (some centres not stated)	30*	83	nt	?	-2%	?
O=C(CSCc1cnn(-c2ccccc2)c1-n1cccc1)NCc1ccccc1F	-5	nt	1%	13µM*	nt	1%
FC(F)(F)COc1ccc(-c2nnc(SCc3ccccc3)o2)cn1	15	17	18µM*	11%	-3%	3%
COc1ccc(C2CC(=O)c3cnc(Nc4cc(C)cc(C)c4)nc3C2)cc1 (configuration not stated)	49*	-10	?	-17%	4%	2%
Cc1ccc(CN(Cc2ccco2)C(=O)COc2ccccc2C)cc1	36*	nt	0%	?	nt	6%
CC1=C(C(=O)OC2CCCCC2)C(c2ccco2)C2=C(CC(C)(C)CC2=O)N1 (configuration not stated)	-13	19	32µM*	8.9µM*	1%	4%
COc1ccc(OC)c(CN2CCN(C(=O)c3ccco3)CC2)c1	6	4	?	2%	10%	11%
C[C@H](CO)N1C[C@H](C)[C@@H](CN(C)Cc2ccccc2)Oc2c(NS(=O)(=O)c3ccc(F)cc3)cccc2C1=O	-4	3	-4%	21%	13%	-21%
Cc1ccc(S(=O)(=O)N(CC(=O)NCCC2=CCCCC2)Cc2ccccc2F)cc1	6	-74*	1%	?	-2%	-12%
Cc1ccc(C(=O)c2oc3ccccc3c2NC(=O)c2cc(-c3ccccc3)on2)cc1	-4	nt	0%	4%	nt	-2%
CC(=O)Nc1ccc(NC2=Nc3ccccc3N3C2=Nc2c(c(C)nn2-c2ccccc2)C3c2ccccc2)cc1 (configuration not stated)	34*	7	1%	3%	-3%	-1%
COc1ccc(C2Nc3ccccc3C(=O)N2c2ccccc2)cc1CN1CCOCC1 (configuration not stated)	12	0	nt	-4%	17%	6%
Cc1ccc(C2=CC(c3ccc(Cl)cc3)n3nc(-c4ccc(C)cc4)nc3N2)cc1 (configuration not stated)	-11	nt	-12%	2.2µM*	nt	35%
CCOc1cc(Br)c(Br)c(C=Nc2ccc(NC(C)=O)cc2)c1O	3	-100*	1%	-13%	-1%	-7%
Brc1ccc(CSc2ncn[nH]2)cc1	2	9	0%	19%	-2%	-7%
CCOC(=O)N1CCc2c(sc3c2c(=O)n(Cc2ccccc2)c(=O)n3Cc2cccc(Cl)c2)C1	-2	nt	2%	6%	nt	-12%
O=C(NCc1ccncc1)[C@@H]1CCCN1C(=O)[C@H]1CCCN1C(=O)c1cccc2ccccc12	7	-1	1%	13%	-1%	-3%
C[C@@H]1CN([C@H](C)CO)C(=O)c2cc(Br)cnc2O[C@@H]1CN(C)C(=O)Cc1ccccc1	1	-25	-1%	6%	-8%	-9%
NC(=O)COc1ccccc1C(=O)Nc1ccccc1	nt	nt	-2%	nt	nt	nt
CCN(CC(=O)N1CCOCC1)S(=O)(=O)c1cc(Cl)ccc1Cl	3	-5	32µM*	-16%	-9%	20%
SMILES	D3 ag	D3 antag	ClpP mod	GLP-1R inv ag	GLP1R ag	HEK293 tox
O=C(N/N=C/c1ccc(O)cc1)c1cc[n+](Cc2ccccc2)cc1	-3	?	1%	4%	1%	-5%
O=C(C[n+]1ccccc1)N/N=C/c1cc(Br)cc(Br)c1O	-45	-165*	1%	?	-1%	7%
COc1ccc2[nH]c(=O)c(CN(C(C)=O)c3cccc(C)c3)cc2c1	-4	16	35µM*	6%	4%	-1%
COc1ccc(N(CC(C)C)S(=O)(=O)c2nnc(NC(=O)c3ccco3)s2)cc1	-16	-91*	-2%	?	-4%	-8%
COc1cccc(C(=O)N(Cc2sccc2C)C2CCS(=O)(=O)C2)c1 (configuration not stated)	8	nt	3%	2%	nt	1%
CCCCCn1nc(C(=O)OCc2nnc(-c3ccccc3)o2)c2ccccc2c1=O	6	3	-2%	9%	4%	1%
O=C(NCC(=O)N1CCN(S(=O)(=O)c2ccccc2F)CC1)c1ccc2c(c1)OCO2	2	-5	nt	1%	5%	-2%
COc1ccc(C(=O)NCCCN=C2NS(=O)(=O)c3ccccc32)cc1	-25	-75*	-2%	-22%	4%	-3%
COc1ccc(CNC(=O)Cn2c(=O)nc(-c3ccccc3)c3ccccc32)cc1OC	33*	nt	-13%	?	nt	-5%
COc1ccc(CCC(C)NCc2ccc(Cl)c(Cl)c2)cc1 (configuration not stated)	-17	-55*	1%	?	28%	-9%
O=C(NCCc1ccccc1)c1ccc2nc3cc(Cl)ccc3c(=O)n2c1	-2	6	-13%	23%	0%	1%
C/C(CC(=O)Nc1ccc(N(C)C)cc1)=N\NC(=O)c1ccc([N+](=O)[O-])cc1Cl	6	2	25µM*	20%[0.307 µM]	-14%	22%[0.307 µM]
O=C(Nc1cc(Cl)ccc1Cl)C1(c2cccs2)CCOCC1	-19	nt	0%	?	nt	17%
O=S1(=O)C=C(SCc2cccc(Cl)c2)Nc2ccccc21	4	11	32µM*	0%	-11%	-2%
CC(=O)Nc1cccc(C(=O)NC2CCCc3c2cnn3-c2ccc(C(C)(C)C)cc2)c1 (configuration not stated)	33*	18	0%	?	17%	-3%
CC1=C(C(=O)Nc2ccc(C)cc2C)C(c2ccccc2)n2ncc(C(=O)Nc3ccccc3)c2N1 (configuration not stated)	3	nt	-25%	?	nt	-8%
CC1(C)CC(=O)C2=C(C1)OC(N)=C(C#N)C2c1ccc(OC(=O)N2CCOCC2)cc1 (configuration not stated)	-3	-13	0%	2%	-8%	7%
CC(C)C(=O)NC(c1ccccc1)c1cc([N+](=O)[O-])c2cccnc2c1O (configuration not stated)	-19	-77*	-1%	?	-15%	?
